Test results taken from the supplement of paper PMC3545927.
This is one part of the list. No count for the full screen is at hand.

Target: furin, P09958
Assay: furin cleavage Z-score vs untreated control; higher = more cleavage, active = 3.5 or more, inactive = 1 or less, 8 variable residues between constant flanks
Procedure, shortened: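 To give the cleavage Z-score, log read counts were set against furin-free reactions, lowess-adjusted and scaled by median absolute deviation. These counts came from PCR adapter-tagged, sequenced DNA released when purified furin cut 8-mer peptides fused to a cDNA oligonucleotide and held on magnetic beads by their N-terminus. Digests were 0.01 ml, 1:10 enzyme:substrate, in 50 mM HEPES pH 7.5 with CaCl2 and NaCl, for 7.5, 15 or 30 min.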

Chain of furin, P09958 (P09958 whole entry): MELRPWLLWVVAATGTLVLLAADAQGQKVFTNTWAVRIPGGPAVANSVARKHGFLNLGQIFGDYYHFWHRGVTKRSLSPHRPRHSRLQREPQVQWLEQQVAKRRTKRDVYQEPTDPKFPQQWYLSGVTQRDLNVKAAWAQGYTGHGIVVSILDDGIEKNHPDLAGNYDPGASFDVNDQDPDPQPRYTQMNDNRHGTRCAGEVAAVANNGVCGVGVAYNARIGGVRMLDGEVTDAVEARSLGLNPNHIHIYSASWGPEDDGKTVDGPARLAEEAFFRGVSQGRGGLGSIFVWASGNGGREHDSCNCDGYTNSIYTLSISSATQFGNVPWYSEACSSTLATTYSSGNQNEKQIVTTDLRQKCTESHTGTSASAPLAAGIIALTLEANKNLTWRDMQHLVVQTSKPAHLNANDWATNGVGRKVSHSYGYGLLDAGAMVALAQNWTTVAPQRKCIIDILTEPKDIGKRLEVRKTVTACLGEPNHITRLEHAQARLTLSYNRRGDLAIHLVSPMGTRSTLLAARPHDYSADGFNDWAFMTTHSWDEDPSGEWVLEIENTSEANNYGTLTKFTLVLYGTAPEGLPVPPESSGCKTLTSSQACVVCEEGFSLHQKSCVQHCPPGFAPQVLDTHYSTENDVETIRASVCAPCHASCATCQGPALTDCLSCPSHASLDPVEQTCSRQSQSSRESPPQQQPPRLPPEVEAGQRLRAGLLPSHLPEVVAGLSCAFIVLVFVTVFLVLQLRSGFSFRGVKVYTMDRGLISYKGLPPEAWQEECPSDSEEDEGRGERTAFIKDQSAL

Sequence | furin cleavage Z-score (7.5 min) | furin cleavage Z-score (15 min) | furin cleavage Z-score (30 min)
CAITTGSPITAGNASASA [HC803] | -2.76 (inactive) | 0.166 (inactive) | -2.04 (inactive)
CAHGVRVLEDAGNASASA [HC237] | -1.85 (inactive) | 0.0719 (inactive) | -1.67 (inactive)
CATLPCSGSWAGNASASA [HC1845] | -0.596 (inactive) | -0.261 (inactive) | -1.28 (inactive)
CAAFASRGNHAGNASASA [HC1121] | -0.112 (inactive) | -1.64 (inactive) | -2.06 (inactive)
CARKRRHAKPAGNASASA [FS-1906] | 10.5 (active) | 11.1 (active) | 8.48 (active)
CARGNHVSPTAGNASASA [HC1123] | 1.1 | 1.54 | 0.545 (inactive)
CAEVPCHRPKAGNASASA [HC2414] | -1.63 (inactive) | 0.536 (inactive) | -0.415 (inactive)
CAVVCCSMQYAGNASASA [HC2082] | 1.92 | 0.703 (inactive) | 0.648 (inactive)
CAGGAYDIIIAGNASASA [HC814] | -2.09 (inactive) | -0.697 (inactive) | -1.96 (inactive)
CAGAQRRRRAAGNASASA [FS-1524] | 6.18 (active) | 4.18 (active) | 4.18 (active)
CAGAGAGAGAAGNASASA [NE4] | -0.934 (inactive) | -0.739 (inactive) | -0.847 (inactive)
CAPAPPRRRAAGNASASA [FS-1041] | -0.128 (inactive) | 0.595 (inactive) | -0.381 (inactive)
CAGERRRRRAAGNASASA [FS-996] | 8.97 (active) | 8.15 (active) | 6.93 (active)
CAHHQRRRRAAGNASASA [FS-907] | 7.96 (active) | 6.66 (active) | 6.29 (active)
CAGERGFFYTAGNASASA [EK5] | -1.92 (inactive) | -1.21 (inactive) | -0.932 (inactive)
CAQEMEECSQAGNASASA [HC1802] | -0.772 (inactive) | 0.513 (inactive) | -1.67 (inactive)
CAVVCCSMGYAGNASASA [HC2076] | -1.88 (inactive) | -0.775 (inactive) | -0.0504 (inactive)
CAVVECSMSYAGNASASA [HC2032] | -0.21 (inactive) | -0.185 (inactive) | 0.282 (inactive)
CAYYRGLDVSAGNASASA [HC869] | 0.136 (inactive) | -0.206 (inactive) | -0.42 (inactive)
CARLFRGLDSAGNASASA [FS-2430] | -0.523 (inactive) | -0.794 (inactive) | 0.531 (inactive)
CAVRFRGKREAGNASASA [FS-514] | 11.2 (active) | 9.46 (active) | 7.95 (active)
CATLSTALAEAGNASASA [HC1330] | -0.432 (inactive) | -1.49 (inactive) | -1.25 (inactive)
CARLSRGTRPAGNASASA [FS-1748] | 1.1 | 0.607 (inactive) | 1.39

Sequence | furin cleavage Z-score (7.5 min) | furin cleavage Z-score (15 min) | furin cleavage Z-score (30 min)
CAVRVQGLLRAGNASASA [HC617] | -0.956 (inactive) | -0.879 (inactive) | -0.866 (inactive)
CAALSRGKREAGNASASA [FS-1584] | 11.2 (active) | 11.6 (active) | 8.56 (active)
CAMEECSQWLAGNASASA [HC1748] | 1.29 | 1.35 | -0.383 (inactive)
CAQEMGGNITAGNASASA [HC1278] | 0.989 (inactive) | 0.052 (inactive) | 0.798 (inactive)
CAANGSGPDQAGNASASA [HC398] | -0.135 (inactive) | -1.15 (inactive) | 0.257 (inactive)
CAEVCCSMSYAGNASASA [HC1992] | 0.759 (inactive) | 0.26 (inactive) | 0.528 (inactive)
CARTMRSSAGAGNASASA [FS-2831] | 0.517 (inactive) | -0.365 (inactive) | 0.495 (inactive)
CAAAIGSVGLAGNASASA [HC1079] | -0.425 (inactive) | -0.896 (inactive) | -0.452 (inactive)
CARRRRCVGLAGNASASA [FS-2403] | 2.54 | 1.19 | 5.18 (active)
CARRRRAVGLAGNASASA [FS-2595] | 3.99 (active) | 4.72 (active) | 5.23 (active)
CARRRRLVWTAGNASASA [FS-2079] | -0.712 (inactive) | 0.718 (inactive) | 2.58
CARTMRSVGLAGNASASA [FS-1936] | 5.41 (active) | 6.11 (active) | 5.7 (active)
CARRRRSVQLAGNASASA [FS-1789] | 1.43 | 0.51 (inactive) | 2.7
CARRRRDVVTAGNASASA [FS-2232] | 11.1 (active) | 11.8 (active) | 8.98 (active)
CAADVVCCSMAGNASASA [HC2103] | 1.06 | 0.666 (inactive) | 0.566 (inactive)
CATLVFDITKAGNASASA [HC602] | 1.27 | 0.292 (inactive) | -0.917 (inactive)
CALITWGADTAGNASASA [HC652] | 0.62 (inactive) | 1.26 | -1.35 (inactive)
CAQLSAPSLKAGNASASA [HC1263] | 1.12 | 0.729 (inactive) | -0.193 (inactive)
CAVYRRSLGKAGNASASA [FS-2202] | -0.0765 (inactive) | -0.584 (inactive) | -0.11 (inactive)
CARGRRSLGSAGNASASA [FS-1713] | 7.83 (active) | 9.89 (active) | 8.32 (active)
CARSVRPVEFAGNASASA [FS-3100] | -0.873 (inactive) | -2.07 (inactive) | -1.68 (inactive)
CARGRRSLEFAGNASASA [FS-1952] | 4.88 (active) | 7.64 (active) | 7.06 (active)
